Among the data in ChEMBL document CHEMBL2218924, “A broad activity screen in support of a chemogenomic map for kinase signalling research and drug discovery” (Biochem J, 2013) are residual activity values, retold here.

Each structure is given as a SMILES string.

The target in experiment [1] is Vascular endothelial growth factor receptor 3 (Homo sapiens) (UniProt P35916). To be noted: at 10 µM.
Experiment [2] deals with Macrophage colony-stimulating factor 1 receptor (Homo sapiens) (UniProt P07333). To be noted: at 1 µM.
Experiment [3] has the same target. To be noted: at 10 µM.
Experiment [4] addresses Tyrosine-protein kinase Fyn (Homo sapiens) (UniProt P06241). To be noted: at 1 µM.
The target is the same in experiment [5]. To be noted: at 10 µM.
In experiment [6] the target is T1, Mitogen-activated protein kinase kinase kinase kinase 2 (Homo sapiens) (UniProt Q12851).
T1 sequence (whole entry): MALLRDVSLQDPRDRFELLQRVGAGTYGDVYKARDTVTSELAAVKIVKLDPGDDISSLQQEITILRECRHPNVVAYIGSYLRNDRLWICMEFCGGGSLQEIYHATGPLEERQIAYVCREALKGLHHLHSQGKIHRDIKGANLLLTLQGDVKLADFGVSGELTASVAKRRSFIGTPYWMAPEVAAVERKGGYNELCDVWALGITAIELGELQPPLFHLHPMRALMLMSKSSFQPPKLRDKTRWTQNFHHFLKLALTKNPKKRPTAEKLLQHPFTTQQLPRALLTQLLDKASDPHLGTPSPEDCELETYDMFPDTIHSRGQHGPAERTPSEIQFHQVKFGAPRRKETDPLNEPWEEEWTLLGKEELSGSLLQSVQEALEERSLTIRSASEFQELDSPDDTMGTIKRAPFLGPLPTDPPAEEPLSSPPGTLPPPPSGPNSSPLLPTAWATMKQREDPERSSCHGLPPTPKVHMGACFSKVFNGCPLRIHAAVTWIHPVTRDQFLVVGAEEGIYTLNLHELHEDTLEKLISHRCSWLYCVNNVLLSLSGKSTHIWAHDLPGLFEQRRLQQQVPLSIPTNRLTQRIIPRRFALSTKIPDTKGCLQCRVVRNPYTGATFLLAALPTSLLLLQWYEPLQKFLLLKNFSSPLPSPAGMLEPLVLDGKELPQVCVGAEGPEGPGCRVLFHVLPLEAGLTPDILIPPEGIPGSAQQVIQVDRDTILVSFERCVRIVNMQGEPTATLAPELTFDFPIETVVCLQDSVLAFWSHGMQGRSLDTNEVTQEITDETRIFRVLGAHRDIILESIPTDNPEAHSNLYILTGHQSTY
To be noted: at 1 µM.

The target of experiment [7] is T1, Mitogen-activated protein kinase kinase kinase kinase 2 (Homo sapiens). To be noted: at 10 µM.
The target of experiment [8] is G protein-coupled receptor kinase 5 (Homo sapiens) (UniProt P34947). To be noted: at 10 µM.
Chain of G protein-coupled receptor kinase 5 (Homo sapiens) (P34947 whole entry, looked up): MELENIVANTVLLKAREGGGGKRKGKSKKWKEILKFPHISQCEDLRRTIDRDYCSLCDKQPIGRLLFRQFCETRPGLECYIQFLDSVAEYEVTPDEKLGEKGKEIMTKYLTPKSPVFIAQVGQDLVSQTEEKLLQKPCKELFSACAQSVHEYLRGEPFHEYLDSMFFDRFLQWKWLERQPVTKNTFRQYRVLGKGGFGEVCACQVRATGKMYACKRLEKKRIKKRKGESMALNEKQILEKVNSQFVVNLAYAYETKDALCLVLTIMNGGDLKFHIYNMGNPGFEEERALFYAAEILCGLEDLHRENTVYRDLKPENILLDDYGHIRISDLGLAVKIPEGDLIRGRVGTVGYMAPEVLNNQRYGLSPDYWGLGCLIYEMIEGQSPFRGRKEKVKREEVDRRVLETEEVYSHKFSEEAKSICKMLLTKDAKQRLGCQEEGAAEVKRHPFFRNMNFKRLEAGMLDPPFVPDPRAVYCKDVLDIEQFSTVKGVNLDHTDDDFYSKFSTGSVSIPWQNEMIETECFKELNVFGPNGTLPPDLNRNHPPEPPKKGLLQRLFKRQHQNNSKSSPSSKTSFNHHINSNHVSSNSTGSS
Experiment [9] concerns the target G protein-coupled receptor kinase 6 (Homo sapiens) (UniProt P43250). To be noted: at 10 µM.
Experiment [10] deals with T2, Rhodopsin kinase GRK7 (Homo sapiens) (UniProt Q8WTQ7).
T2 sequence (whole entry): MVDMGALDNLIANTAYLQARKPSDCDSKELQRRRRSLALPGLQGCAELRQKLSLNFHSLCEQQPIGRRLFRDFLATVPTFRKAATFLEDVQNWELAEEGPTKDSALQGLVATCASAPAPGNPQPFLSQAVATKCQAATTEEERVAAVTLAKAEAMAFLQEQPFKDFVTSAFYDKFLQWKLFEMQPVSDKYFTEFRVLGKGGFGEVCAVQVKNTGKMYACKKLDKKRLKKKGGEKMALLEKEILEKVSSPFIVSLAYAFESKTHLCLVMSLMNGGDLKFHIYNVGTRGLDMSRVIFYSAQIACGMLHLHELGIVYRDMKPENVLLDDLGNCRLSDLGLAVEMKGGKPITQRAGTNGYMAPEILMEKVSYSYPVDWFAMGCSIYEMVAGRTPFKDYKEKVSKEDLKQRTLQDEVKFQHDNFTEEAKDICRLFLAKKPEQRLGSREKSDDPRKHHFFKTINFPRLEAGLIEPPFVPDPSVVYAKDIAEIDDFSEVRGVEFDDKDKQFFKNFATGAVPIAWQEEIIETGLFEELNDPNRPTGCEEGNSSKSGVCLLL
To be noted: at 1 µM.

Experiment [11] concerns the target T2, Rhodopsin kinase GRK7 (Homo sapiens). To be noted: at 10 µM.
Experiment [12] has as its target Glycogen synthase kinase-3 alpha (Homo sapiens) (UniProt P49840). To be noted: at 1 µM.
The target is the same in experiment [13]. To be noted: at 10 µM.
The target in experiment [14] is Glycogen synthase kinase-3 beta (Homo sapiens) (UniProt P49841). To be noted: at 1 µM.
Chain of Glycogen synthase kinase-3 beta (Homo sapiens) (P49841 whole entry, looked up): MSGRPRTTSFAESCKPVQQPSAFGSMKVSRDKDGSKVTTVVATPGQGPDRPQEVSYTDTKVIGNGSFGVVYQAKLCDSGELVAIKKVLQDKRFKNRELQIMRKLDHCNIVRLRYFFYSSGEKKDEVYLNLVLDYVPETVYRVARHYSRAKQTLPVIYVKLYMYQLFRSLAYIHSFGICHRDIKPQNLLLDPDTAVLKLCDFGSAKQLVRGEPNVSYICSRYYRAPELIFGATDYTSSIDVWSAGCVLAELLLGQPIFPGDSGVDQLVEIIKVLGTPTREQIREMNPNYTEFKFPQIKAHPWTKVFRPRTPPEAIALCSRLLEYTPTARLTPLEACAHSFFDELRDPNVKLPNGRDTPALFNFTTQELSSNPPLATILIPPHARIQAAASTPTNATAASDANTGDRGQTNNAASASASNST
Experiment [15] has the same target. To be noted: at 10 µM.
Experiment [16] has as its target Homeodomain-interacting protein kinase 1 (Homo sapiens) (UniProt Q86Z02). To be noted: at 1 µM.
Experiment [17] has the same target. To be noted: at 10 µM.
Experiment [18] addresses Homeodomain-interacting protein kinase 2 (Homo sapiens) (UniProt Q9H2X6). To be noted: at 1 µM.
The target is the same in experiment [19]. To be noted: at 10 µM.
The target in experiment [20] is Homeodomain-interacting protein kinase 3 (Homo sapiens) (UniProt Q9H422). To be noted: at 1 µM.
Chain of Homeodomain-interacting protein kinase 3 (Homo sapiens) (Q9H422 whole entry, looked up): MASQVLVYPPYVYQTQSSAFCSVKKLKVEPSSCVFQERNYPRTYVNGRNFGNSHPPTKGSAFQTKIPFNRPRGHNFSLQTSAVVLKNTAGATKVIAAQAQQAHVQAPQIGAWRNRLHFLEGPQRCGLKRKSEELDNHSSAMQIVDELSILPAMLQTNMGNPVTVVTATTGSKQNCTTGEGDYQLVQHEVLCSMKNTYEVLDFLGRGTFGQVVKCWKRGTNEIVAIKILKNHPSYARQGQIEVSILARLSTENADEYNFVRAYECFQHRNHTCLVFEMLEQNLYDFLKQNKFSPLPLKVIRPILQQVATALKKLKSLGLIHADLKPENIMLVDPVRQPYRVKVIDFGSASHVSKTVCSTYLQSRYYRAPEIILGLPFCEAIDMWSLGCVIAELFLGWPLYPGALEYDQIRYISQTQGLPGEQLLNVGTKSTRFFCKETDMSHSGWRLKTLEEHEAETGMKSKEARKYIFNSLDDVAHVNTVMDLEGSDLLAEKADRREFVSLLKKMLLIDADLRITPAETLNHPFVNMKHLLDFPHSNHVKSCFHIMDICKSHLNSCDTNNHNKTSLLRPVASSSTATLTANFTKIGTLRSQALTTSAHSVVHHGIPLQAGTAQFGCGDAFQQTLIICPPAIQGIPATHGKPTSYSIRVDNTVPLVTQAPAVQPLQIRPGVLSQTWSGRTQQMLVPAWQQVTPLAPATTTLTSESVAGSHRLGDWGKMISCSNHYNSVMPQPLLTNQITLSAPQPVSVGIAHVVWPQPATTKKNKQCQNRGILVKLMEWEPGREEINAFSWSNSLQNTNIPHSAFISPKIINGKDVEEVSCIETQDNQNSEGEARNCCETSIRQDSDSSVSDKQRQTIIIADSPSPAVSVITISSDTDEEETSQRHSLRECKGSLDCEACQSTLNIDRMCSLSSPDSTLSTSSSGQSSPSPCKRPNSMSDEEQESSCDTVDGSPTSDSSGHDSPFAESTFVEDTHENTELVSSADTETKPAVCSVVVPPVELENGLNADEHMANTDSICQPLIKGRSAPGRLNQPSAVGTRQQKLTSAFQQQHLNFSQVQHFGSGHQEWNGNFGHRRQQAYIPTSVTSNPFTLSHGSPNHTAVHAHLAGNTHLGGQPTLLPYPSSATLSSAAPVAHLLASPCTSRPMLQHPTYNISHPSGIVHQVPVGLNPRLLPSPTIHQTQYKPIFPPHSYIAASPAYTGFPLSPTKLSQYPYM

Chain of Tyrosine-protein kinase Fyn (Homo sapiens) (P06241 2-537 limits assumed): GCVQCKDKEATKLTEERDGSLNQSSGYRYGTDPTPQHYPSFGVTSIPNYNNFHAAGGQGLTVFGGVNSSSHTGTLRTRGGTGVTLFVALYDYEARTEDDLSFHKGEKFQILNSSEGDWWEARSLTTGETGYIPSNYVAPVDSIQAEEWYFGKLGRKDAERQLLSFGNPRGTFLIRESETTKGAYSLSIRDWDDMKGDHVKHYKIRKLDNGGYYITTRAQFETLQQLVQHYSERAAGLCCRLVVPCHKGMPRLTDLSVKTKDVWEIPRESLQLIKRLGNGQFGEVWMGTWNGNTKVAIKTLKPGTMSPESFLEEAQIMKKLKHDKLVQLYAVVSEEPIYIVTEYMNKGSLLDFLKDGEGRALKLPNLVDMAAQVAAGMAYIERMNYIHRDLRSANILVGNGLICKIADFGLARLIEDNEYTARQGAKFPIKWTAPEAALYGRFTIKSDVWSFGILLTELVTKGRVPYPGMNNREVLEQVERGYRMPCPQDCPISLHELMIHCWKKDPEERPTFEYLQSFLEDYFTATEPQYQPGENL
Chain of Glycogen synthase kinase-3 alpha (Homo sapiens) (P49840 2-483 limits assumed): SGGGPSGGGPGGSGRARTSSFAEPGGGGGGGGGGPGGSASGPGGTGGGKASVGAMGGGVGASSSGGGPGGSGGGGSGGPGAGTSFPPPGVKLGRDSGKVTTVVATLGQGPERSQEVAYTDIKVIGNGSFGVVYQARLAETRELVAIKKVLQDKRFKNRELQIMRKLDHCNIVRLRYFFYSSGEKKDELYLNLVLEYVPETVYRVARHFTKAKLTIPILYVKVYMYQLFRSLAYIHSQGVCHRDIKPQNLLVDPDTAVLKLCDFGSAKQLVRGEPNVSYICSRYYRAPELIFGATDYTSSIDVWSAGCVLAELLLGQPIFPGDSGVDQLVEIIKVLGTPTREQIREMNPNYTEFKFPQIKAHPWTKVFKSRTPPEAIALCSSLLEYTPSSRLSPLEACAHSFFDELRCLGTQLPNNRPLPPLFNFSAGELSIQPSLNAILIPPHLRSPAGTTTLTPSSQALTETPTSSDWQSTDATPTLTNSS
Chain of Homeodomain-interacting protein kinase 2 (Homo sapiens) (Q9H2X6 whole entry, looked up): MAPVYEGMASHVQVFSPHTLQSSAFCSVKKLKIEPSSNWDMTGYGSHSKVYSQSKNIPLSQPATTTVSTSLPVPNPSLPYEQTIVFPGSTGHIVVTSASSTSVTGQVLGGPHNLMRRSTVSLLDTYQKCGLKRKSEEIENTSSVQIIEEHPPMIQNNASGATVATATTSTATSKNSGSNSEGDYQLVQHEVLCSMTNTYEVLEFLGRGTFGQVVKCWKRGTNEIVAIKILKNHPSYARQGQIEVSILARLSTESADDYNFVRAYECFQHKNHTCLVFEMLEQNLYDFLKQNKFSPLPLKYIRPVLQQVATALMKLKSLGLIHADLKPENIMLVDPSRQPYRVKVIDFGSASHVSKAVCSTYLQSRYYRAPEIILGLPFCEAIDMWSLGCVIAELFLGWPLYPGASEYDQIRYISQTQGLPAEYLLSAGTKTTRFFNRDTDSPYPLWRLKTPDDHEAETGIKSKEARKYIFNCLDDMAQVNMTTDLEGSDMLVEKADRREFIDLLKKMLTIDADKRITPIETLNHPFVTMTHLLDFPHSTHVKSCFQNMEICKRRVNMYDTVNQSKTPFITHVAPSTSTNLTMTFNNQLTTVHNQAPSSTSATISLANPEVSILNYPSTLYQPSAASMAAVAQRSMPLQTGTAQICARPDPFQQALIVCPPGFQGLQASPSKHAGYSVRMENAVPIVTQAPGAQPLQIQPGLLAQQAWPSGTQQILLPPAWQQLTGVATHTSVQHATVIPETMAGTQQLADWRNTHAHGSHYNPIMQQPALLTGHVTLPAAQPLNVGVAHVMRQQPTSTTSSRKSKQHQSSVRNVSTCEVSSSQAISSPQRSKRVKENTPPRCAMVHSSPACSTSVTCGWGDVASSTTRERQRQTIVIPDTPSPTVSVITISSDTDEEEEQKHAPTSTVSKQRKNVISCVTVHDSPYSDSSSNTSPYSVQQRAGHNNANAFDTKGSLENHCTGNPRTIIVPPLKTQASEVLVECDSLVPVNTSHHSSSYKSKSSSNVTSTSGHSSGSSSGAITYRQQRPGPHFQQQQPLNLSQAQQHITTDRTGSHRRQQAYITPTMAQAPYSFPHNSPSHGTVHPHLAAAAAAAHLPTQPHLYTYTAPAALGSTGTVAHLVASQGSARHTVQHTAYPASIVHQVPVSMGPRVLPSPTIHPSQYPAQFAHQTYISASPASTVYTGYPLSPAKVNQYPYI
Chain of G protein-coupled receptor kinase 6 (Homo sapiens) (P43250 whole entry, looked up): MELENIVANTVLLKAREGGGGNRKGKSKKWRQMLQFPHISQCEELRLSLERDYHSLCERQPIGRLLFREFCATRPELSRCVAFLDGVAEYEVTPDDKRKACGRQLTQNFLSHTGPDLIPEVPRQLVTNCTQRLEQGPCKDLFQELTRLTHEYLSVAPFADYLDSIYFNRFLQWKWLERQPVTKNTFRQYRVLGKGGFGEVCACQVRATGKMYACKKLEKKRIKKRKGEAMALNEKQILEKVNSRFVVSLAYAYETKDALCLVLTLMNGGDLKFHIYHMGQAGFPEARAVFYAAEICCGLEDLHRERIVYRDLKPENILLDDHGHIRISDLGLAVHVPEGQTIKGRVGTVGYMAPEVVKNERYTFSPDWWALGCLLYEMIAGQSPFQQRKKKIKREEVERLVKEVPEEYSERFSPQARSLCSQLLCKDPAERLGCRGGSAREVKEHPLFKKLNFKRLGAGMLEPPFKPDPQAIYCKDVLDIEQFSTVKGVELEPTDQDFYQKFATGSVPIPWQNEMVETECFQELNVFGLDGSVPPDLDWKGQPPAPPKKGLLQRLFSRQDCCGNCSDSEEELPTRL

On to `CC(=O)O/N=C1\C(=C2\C(=O)Nc3cc(Br)ccc32)Nc2ccccc21`, for which the residual activity in experiment [1] worked out at 1%; in experiment [2], 33%; in experiment [3], 16%; in [4], 1%; in [5] it was 0%; in experiment [6] it was 67%. Moreover, the residual activity in experiment [7] stood at 23%; in experiment [8], 94%; in experiment [9], 88%; in [10] it was 106%; in experiment [11], 87%; in [12], 4%. Further, the residual activity in experiment [13] came out at 0%; in experiment [14], 14%; in experiment [15], 2%; in experiment [16], 95%; in [17] it was 85%; in experiment [18], 84%. Also, the residual activity in experiment [19] amounted to 43%; in [20], 93%.

Turning to `COc1ccc(CNc2nc(N(CCO)CCO)nc3c2ncn3C(C)C)cc1`, the residual activity in experiment [1] came out at 30%; in [2], 91%; in experiment [3] it was 69%; in [4], 70%; in [5], 90%; in experiment [6] it was 78%. In addition, the residual activity in [7] is 78%; in experiment [8], 93%; in [9], 86%; in experiment [10], 76%; in experiment [11], 69%; in experiment [12], 74%. The residual activity in experiment [13] was determined as 75%; in experiment [14], 91%; in [15], 102%; in experiment [16], 102%; in experiment [17], 88%; in experiment [18], 98%. For the same molecule, the results for the residual activity in experiment [19] and in experiment [20] were 82% and 105%, respectively.

Consider `O=Nc1c(-c2c(O)[nH]c3ccccc23)[nH]c2ccccc12`, for which the residual activity in experiment [1] came to 1%; in experiment [2], 15%; in experiment [3], 8%; in [4], 5%; in [5], 0%; in [6], 13%. In addition, the residual activity worked out at 1% in experiment [7]; 58% in [8]; 80% in experiment [9]; 73% in [10]; 18% in experiment [11]; 5% in experiment [12]. Besides, the residual activity in experiment [13] amounted to 1%; in experiment [14], 10%; in experiment [15], 1%; in experiment [16], 90%; in [17] it was 73%; in [18], 48%. Besides, the residual activity in [19] amounted to 8%; in experiment [20], 88%.

On to `CCN(CC)CCCCN1c2ccccc2Oc2ccc(Cl)cc21`, for which the residual activity in experiment [1] came to 102%; in [2] it was 124%; in experiment [3] it was 127%; in [4] it was 102%; in experiment [5], 108%; in [6], 109%. In addition, the residual activity was 91% in [7]; 97% in experiment [8]; 98% in [9]; 111% in experiment [10]; 95% in [11]; 133% in experiment [12]. Moreover, the residual activity in experiment [13] was 124%; in experiment [14], 103%; in experiment [15] it was 129%; in experiment [16], 103%; in experiment [17] it was 113%; in experiment [18], 108%. For the same molecule, the figures for the residual activity in experiment [19] and in experiment [20] were 96% and 97%, respectively.

Regarding `O=c1c2ccccc2[nH]c(=S)n1CCN1CCC(=C(c2ccc(F)cc2)c2ccc(F)cc2)CC1`, the residual activity in experiment [1] amounted to 92%; in [2], 69%; in experiment [3] it was 84%; in experiment [4], 89%; in experiment [5], 46%; in [6], 93%. For the same molecule, the residual activity in [7] stood at 82%; in [8], 89%; in experiment [9] it was 90%; in experiment [10], 93%; in experiment [11], 97%; in experiment [12] it was 102%. The residual activity in [13] came out at 142%; in experiment [14] it was 99%; in [15] it was 123%; in [16], 94%; in [17] it was 106%; in experiment [18], 102%. Further, the values for the residual activity in [19] and in [20] were 94% and 100%, respectively.

Take `Cn1cc(/C=C2\C(=O)Nc3ccc(S(N)(=O)=O)cc32)c2ccccc21`: the residual activity came out at 3% in experiment [1]; 52% in experiment [2]; 12% in [3]; 10% in [4]; 3% in experiment [5]; 7% in experiment [6]. Moreover, the residual activity in experiment [7] turned out to be 1%; in experiment [8], 37%; in experiment [9] it was 89%; in experiment [10] it was 14%; in experiment [11] it was 6%; in experiment [12] it was 120%. In addition, the residual activity amounted to 87% in [13]; 89% in [14]; 66% in [15]; 91% in experiment [16]; 93% in experiment [17]; 60% in experiment [18]. The residual activity in experiment [19] turned out to be 19%; in [20], 85%.
